Experimental data from the supplement of paper PMC6897291.

Tests used:
U-2932 [1] = test: growth inhibition by drug alone (1 - RLU/untreated control) (fraction); higher = stronger inhibition; conditions: 177Lu-lilotomab satetraxetan 0 ug/ml
Summary of the method: (§1)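 Compound doses on the pre-printed Selleck Cambridge Cancer Compound library plates were 10/100 nM for RIVA cells and 10/1,000 nM for U-2932 cells, seeded at 3,000 cells/well. Before seeding, cells were washed after 18 h with or without a radiolabelled anti-CD37 antibody conjugate (~600 MBq/mg; 0.5 µg/ml RIVA, 1 µg/ml U-2932). Growth inhibition was derived from RealTime-Glo luminescence relative to untreated no-drug control wells. Readings were taken daily starting on day 3, each after 1 h at 37°C, and each well's RLU was divided by the mean of 48 such wells per plate and subtracted from 1.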

RIVA [2] = test: as above; conditions: 177Lu-lilotomab satetraxetan 0 ug/ml
Summary of the method: as §1

U-2932 [3] = test: growth inhibition by drug plus 177Lu-lilotomab satetraxetan (1 - RLU/untreated control) (fraction); higher = stronger inhibition; conditions: 177Lu-lilotomab satetraxetan 1 ug/ml
Summary of the method: as §1

RIVA [4] = test: as above; conditions: 177Lu-lilotomab satetraxetan 0.5 ug/ml
Summary of the method: as §1

SMILES	growth inhibition by drug alone (U-2932 [1]; 10 nM, time (day): 3)	growth inhibition by drug alone (U-2932 [1]; 10 nM, time (day): 4)	growth inhibition by drug alone (U-2932 [1]; 10 nM, time (day): 5)	growth inhibition by drug alone (U-2932 [1]; 10 nM, time (day): 6)	growth inhibition by drug alone (U-2932 [1]; 1000 nM, time (day): 3)	growth inhibition by drug alone (U-2932 [1]; 1000 nM, time (day): 4)	growth inhibition by drug alone (U-2932 [1]; 1000 nM, time (day): 5)	growth inhibition by drug alone (U-2932 [1]; 1000 nM, time (day): 6)	growth inhibition by drug alone (RIVA [2]; 10 nM, time (day): 3)	growth inhibition by drug alone (RIVA [2]; 10 nM, time (day): 4)	growth inhibition by drug alone (RIVA [2]; 10 nM, time (day): 5)	growth inhibition by drug alone (RIVA [2]; 10 nM, time (day): 6)	growth inhibition by drug alone (RIVA [2]; 100 nM, time (day): 3)	growth inhibition by drug alone (RIVA [2]; 100 nM, time (day): 4)	growth inhibition by drug alone (RIVA [2]; 100 nM, time (day): 5)	growth inhibition by drug alone (RIVA [2]; 100 nM, time (day): 6)	growth inhibition by drug plus 177Lu-lilotomab satetraxetan (U-2932 [3]; 10 nM, time (day): 3)	growth inhibition by drug plus 177Lu-lilotomab satetraxetan (U-2932 [3]; 10 nM, time (day): 4)	growth inhibition by drug plus 177Lu-lilotomab satetraxetan (U-2932 [3]; 10 nM, time (day): 5)	growth inhibition by drug plus 177Lu-lilotomab satetraxetan (U-2932 [3]; 10 nM, time (day): 6)	growth inhibition by drug plus 177Lu-lilotomab satetraxetan (U-2932 [3]; 1000 nM, time (day): 3)	growth inhibition by drug plus 177Lu-lilotomab satetraxetan (U-2932 [3]; 1000 nM, time (day): 4)	growth inhibition by drug plus 177Lu-lilotomab satetraxetan (U-2932 [3]; 1000 nM, time (day): 5)	growth inhibition by drug plus 177Lu-lilotomab satetraxetan (U-2932 [3]; 1000 nM, time (day): 6)	growth inhibition by drug plus 177Lu-lilotomab satetraxetan (RIVA [4]; 10 nM, time (day): 3)	growth inhibition by drug plus 177Lu-lilotomab satetraxetan (RIVA [4]; 10 nM, time (day): 4)	growth inhibition by drug plus 177Lu-lilotomab satetraxetan (RIVA [4]; 10 nM, time (day): 5)	growth inhibition by drug plus 177Lu-lilotomab satetraxetan (RIVA [4]; 10 nM, time (day): 6)	growth inhibition by drug plus 177Lu-lilotomab satetraxetan (RIVA [4]; 100 nM, time (day): 3)	growth inhibition by drug plus 177Lu-lilotomab satetraxetan (RIVA [4]; 100 nM, time (day): 4)	growth inhibition by drug plus 177Lu-lilotomab satetraxetan (RIVA [4]; 100 nM, time (day): 5)	growth inhibition by drug plus 177Lu-lilotomab satetraxetan (RIVA [4]; 100 nM, time (day): 6)
O=C(O)c1ccc2c(c1)nc(Nc1cccc(Cl)c1)c1ccncc12 [cx-4945 (Silmitasertib)]	0.0111	-0.0226	-0.00497	0.0386	0.0436	0.0306	-0.0126	-0.0489	-0.142	-0.128	-0.161	-0.291	0.0492	-0.00845	-0.0374	-0.111	0.0376	0.0473	0.0445	0.189	0.0211	0.0508	0.0545	0.159	0.409	0.518	0.528	0.542	0.413	0.47	0.487	0.468
N#CC[C@H](C1CCCC1)n1cc(-c2ncnc3[nH]ccc23)cn1	0.018	0.0281	-0.0548	-0.139	-0.0929	-0.0506	-0.111	-0.125	0.0229	-0.0212	-0.0792	-0.268	-0.143	-0.098	-0.128	-0.247	0.00599	0.0333	-0.193	0.112	-0.166	-0.0146	-0.0674	-0.122	0.32	0.445	0.469	0.488	0.269	0.379	0.376	0.348
